# Results taken from PubChem BioAssay (Tox21).
# Several values for one entry are separate records, joined by “and”; a condition that tells them apart may be missing. Identical values can stand only once. Results filed as inconclusive are left out. A call without a number means that no potency is given here. The source holds several records for some structures; these can differ, active in one and inactive in another. Activity calls are given as the source filed them. Calls follow the shape of the dose curve; as a rule, active = well fitted cell-killing curve with a large enough effect in the repeat runs; inconclusive = weak or mixed curves; inactive = no such curve, though single readings can be large or run the other way.
# Test: qHTS assay for identifying genotoxic compounds that show differential cytotoxicity against isogenic chicken DT40 cell lines with known DNA damage response pathways - Rad54/Ku70 mutant cell line (AID 743015); also: nearly all actives have a fitted effect of over 60% in size
# Details: DT40 Rad54/Ku70 mutant viability, CellTiter-Glo, 40 h; series mostly up to 66.8 µM
# Potency is read from the fitted curve at half-maximal effect.
row,Structure (SMILES),Potency
1,OCCC1CCCCN1 (stereo unspecified),inactive
2,CCCC[C@H]1CN(CC2CCOCC2)C(=O)OC12CCN(C1(C)CCN(C(=O)c3c(C)ncnc3C)CC1)CC2,inactive
3,O=C(O)COC(=O)Cc1ccccc1Nc1c(Cl)cccc1Cl,inactive
4,CN1CCC(OC(c2ccccc2)c2ccccc2)CC1,11.4 µM (active)
5,c1ccc(OCc2ccc(CCCN3CCOCC3)cc2)cc1,0.596 µM (active)
6,N#Cc1c(F)cccc1F,inactive
7,CCOc1nc2cccc(C(=O)O)c2n1Cc1ccc(-c2ccccc2-c2nn[nH]n2)cc1,29.8 µM (active)
8,NC(N)=NN=C(/C=C/c1ccc([N+](=O)[O-])o1)/C=C/c1ccc([N+](=O)[O-])o1,1.88 µM (active)
9,Cc1ccccn1,inactive
10,NC1CCN(c2nc3c(cc2F)c(=O)c(C(=O)O)cn3-c2ccc(F)cc2F)C1 (stereo unspecified),18.8 µM (active)
11,CCCCCCOC(=O)CCC,inactive
12,COc1cc(C(C)(C)C)c(O)c(C(C)(C)C)c1,30.6 µM (active)
13,CC(C)c1cccc(C(C)C)c1NC(=O)NS(=O)(=O)c1cc(C(C)(C)O)co1,inactive
14,O=C(O)C(c1ccc(Cl)cc1)c1ccc(Cl)cc1,inactive
15,COCCCCCCCCOCCC[Si](C)(O[Si](C)(C)C)O[Si](C)(C)C,6.11 µM (active)
16,CC(Cc1cccc(C(F)(F)F)c1)NCCOC(=O)c1ccccc1 (stereo unspecified),26.6 µM (active)
17,O=C(/C=C/c1ccc(O)c(O)c1)O[C@@H]1C[C@](O)(C(=O)O)C[C@@H](O)[C@H]1O,inactive
18,NC[C@H]1O[C@H](O[C@H]2[C@H](O)[C@@H](O[C@H]3O[C@H](CO)[C@@H](O)[C@H](N)[C@H]3O)[C@H](N)C[C@@H]2N)[C@H](O)[C@@H](O)[C@@H]1O,inactive and 1.89 µM (active)

row,Structure (SMILES),Potency
1,CC(C)(C)c1cc(O)c(C(C)(C)C)cc1O,13.7 µM (active)
2,CCOC(=O)[C@H](CCc1ccccc1)N[C@H]1CCc2ccccc2N(CC(=O)O)C1=O,21.1 µM (active)
3,C=C(C)C(=O)OCCN(C)C,inactive
4,S=C(S)NCCNC(=S)S,inactive
5,Cc1ccc(C(C)c2ccc(C)c(C)c2)cc1C,inactive
6,CCCCOC(=O)/C=C\C(=O)OCCCC,inactive
7,CC(C)(C)C1CCCCC1O (stereo unspecified),inactive
8,O=C(O)Cc1cc(I)c(Oc2ccc(O)c(I)c2)c(I)c1,inactive and 54.5 µM (active)
9,CN1CCC(=C2c3ccccc3C=Cc3ccccc32)CC1,13.3 µM (active)
10,N[C@H]1C(O)O[C@H](CO)[C@H](O)[C@@H]1O (stereo partly specified),inactive
11,CC1CCc2cc(F)cc3c(=O)c(C(=O)O)cn1c23 (stereo unspecified),inactive
12,CN(c1nccc(=O)[nH]1)C1CCN(c2nc3ccccc3n2Cc2ccc(F)cc2)CC1,inactive
13,Cc1cccc(C(C)(C)C)c1O,inactive
14,C=Cc1c(C)c2cc3[nH]c(cc4nc(cc5nc(cc1[nH]2)C(C)=C5CCC(=O)O)C(CCC(=O)O)=C4C)c(C)c3C=C,inactive
15,CCCCCC/C=C/C=O,inactive
16,NC(=S)N/N=C/c1cccnc1,inactive
17,Nc1nc(N)c2nc(CNc3ccc(C(=O)N[C@@H](CCC(=O)O)C(=O)O)cc3)cnc2n1,23.7 µM (active) and 1.4 nM (active)
18,CCOc1cc(OCC)c(C(=O)CCC(=O)O)cc1OCC,inactive
